TIM10 inh – TIM10 yeast growth inhibition; S. cerevisiae TIM10 strain growth, BacTiter-Glo luminescence, 24 h; inhibition, % at 10 µM; hit rate 1.4% among 330,000; AID 463195;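 active means inhibition of 40% or more at the single tested concentration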;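 further: wild-type TIM10 isogenic control strain grown at permissive 25 °C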
NLRP3 yeast inh – NALP3 inhibition in yeast. inhibition, % at 10 µM. Yeast reconstituted NLRP3/ASC/caspase-1, beta-gal luminescence, 24 h. hit rate 0.39% among 330,000;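 active means inhibition of 50% or more; inactive means inhibition below 50%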;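 further: plate controls were induced DMSO wells for no effect and uninduced yeast grown without galactose for full effect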
tim23-1 inh – tim23-1 yeast growth inhibition | S. cerevisiae tim23-1 growth, BacTiter-Glo luminescence, 24 h | inhibition, % at 20 µM | hit rate 1.3% among 330,000;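 active means growth inhibition of the mutant yeast at or above 50%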;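 further: temperature-sensitive mutant grown at 25 °C; plate controls were DMSO-treated mutant yeast for no effect and medium wells lacking yeast for full effect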
PfHsp90 yeast 2 – inhibits growth of yeast expressing Plasmodium falciparum Hsp90; S. cerevisiae expressing PfHsp90, BacTiter-Glo ATP, 48 h; yeast lacking PDR1 and PDR3 efflux regulators; inhibition, % at 9.4 µM; hit rate 0.32% among 310,000; AID 504621;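 active means every replicate shows inhibition above about 80%, whatever the replicate mean, limit read from the data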;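 further: 0% = DMSO neutral controls and 100% = 20 µM radicicol positive controls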
tim10-1 inh – growth inhibitors of tim10-1 mutant yeast; hit rate 2.2% among 330,000; inhibition, % at 20 µM; S. cerevisiae tim10-1 ts strain growth, BacTiter-Glo, 24 h;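 active means inhibition of at least 40%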;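 further: mutant grown at 25 °C; 0% = DMSO wells with yeast and 100% = wells holding no yeast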
SKKanGAS inh – blocks kanamycin growth of S. pyogenes SKKanGAS strain | inhibition, % at 7.5 µM | hit rate 1.3% among 300,000 | BacTiter-Glo, 6 h;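 active means mean replicate score, as percent of positive control median, at least 50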;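 further: strain carries kanamycin resistance gene driven by streptokinase promoter and grows in 40 µg/ml kanamycin; loss of luminescence reflects streptokinase promoter inhibition or plain growth inhibition; 0% = median of DMSO wells and 100% = positive control at its reference dose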
* marks the source's active call; other numbers are inactive results. A selection: hits, their analogues and other compounds. The true share with any hit is near 4.6%.

What do the screens show for `O=C(c1ccc(Oc2ccc([N+](=O)[O-])cc2)cc1)N1CCCCCC1`?
TIM10 inh: 5; NLRP3 yeast inh: 42; tim23-1 inh: 34; PfHsp90 yeast 2: 14; tim10-1 inh: 29; SKKanGAS inh: -8

Results for CC(C)(C)c1ccc(S(=O)(=O)/N=C2\C=C(NS(=O)(=O)c3ccccc3)C(=O)c3ccccc32)cc1 ?
TIM10 inh: 18; NLRP3 yeast inh: 17; tim23-1 inh: 50; PfHsp90 yeast 2: -66; tim10-1 inh: 29; SKKanGAS inh: 94*

What do the screens show for `Cc1ccc(C(=O)NN2CCOCC2)cc1`?
TIM10 inh: -8; NLRP3 yeast inh: -13; tim23-1 inh: -7; PfHsp90 yeast 2: -3; tim10-1 inh: 11; SKKanGAS inh: -3

What do the screens show for `COc1cnc(-c2ccccc2)nc1Oc1ccc(C(C)(C)C)cc1`?
TIM10 inh: 22; NLRP3 yeast inh: 12; tim23-1 inh: 14; PfHsp90 yeast 2: 8; tim10-1 inh: 8; SKKanGAS inh: 93*

Results for Cc1cc(C)c(OCC(=O)Nc2ccccc2N2CCCCC2)c(C)c1 ?
TIM10 inh: -2; NLRP3 yeast inh: 26; tim23-1 inh: 8; PfHsp90 yeast 2: -34; tim10-1 inh: 10; SKKanGAS inh: 80*

How did O=C(Nc1ccc(-c2csc(Nc3cccc(C(F)(F)F)c3)n2)cc1)c1ccccc1 do in these assays?
TIM10 inh: 12; NLRP3 yeast inh: 22; tim23-1 inh: 8; PfHsp90 yeast 2: -3; tim10-1 inh: 3; SKKanGAS inh: 84*

Results for CCC[C@@H]1C[C@@]1(CCC)[C@@H](NP(=O)(c1ccccc1)c1ccccc1)c1ccc(C(=O)OC)cc1 ?
TIM10 inh: 20; NLRP3 yeast inh: 10; tim23-1 inh: 28; tim10-1 inh: 26; SKKanGAS inh: 97*

What do the screens show for `O=C(Nc1cc2c(cc1C(=O)O)OCCCO2)c1ccc(F)cc1F`?
TIM10 inh: 8; NLRP3 yeast inh: 26; tim23-1 inh: 2; PfHsp90 yeast 2: -21; tim10-1 inh: -8; SKKanGAS inh: -3

Results for Cc1ccc(/C=C/c2ccc(=O)n(Cc3ccccc3Cl)n2)cc1 ?
TIM10 inh: -9; NLRP3 yeast inh: 30; tim23-1 inh: -3; tim10-1 inh: 12; SKKanGAS inh: 69*

Results for CC(C)NC(=O)CCCN1C(=O)c2ccccc2Sc2ncccc21 ?
TIM10 inh: -15; NLRP3 yeast inh: 17; tim23-1 inh: 8; PfHsp90 yeast 2: 19; tim10-1 inh: 12; SKKanGAS inh: 1

How did O=C1C=C(Nc2cccc3cccnc23)c2ccccc2C1=O do in these assays?
TIM10 inh: 17; NLRP3 yeast inh: 17; tim23-1 inh: 18; PfHsp90 yeast 2: -7; tim10-1 inh: 13; SKKanGAS inh: 63*

How did CCOc1ccc2oc(C(=O)NNC(=O)c3ccccc3O)c(C)c2c1 do in these assays?
TIM10 inh: -21; NLRP3 yeast inh: 3; tim23-1 inh: -16; PfHsp90 yeast 2: 3; tim10-1 inh: 0; SKKanGAS inh: 69*

What do the screens show for `Cc1ccc(C)[n+](CC(=O)N2CCCCC2)c1`?
TIM10 inh: 7; NLRP3 yeast inh: 2; tim23-1 inh: 9; PfHsp90 yeast 2: 7; tim10-1 inh: 0

What do the screens show for `COc1cc([N+](=O)[O-])cc(/C=N\NC(=O)C2COc3ccccc3O2)c1O` (centres undefined)?
TIM10 inh: 6; NLRP3 yeast inh: 27; tim23-1 inh: 5; PfHsp90 yeast 2: -17; tim10-1 inh: 10; SKKanGAS inh: 104*

Results for CCC(=O)c1c(NCCc2ccccc2)cc(C)oc1=O ?
TIM10 inh: 5; NLRP3 yeast inh: 12; tim23-1 inh: 28; PfHsp90 yeast 2: 11; tim10-1 inh: 30; SKKanGAS inh: 0

Results for CCOC(=O)c1sc(NC(=O)CC)nc1C ?
TIM10 inh: 2; NLRP3 yeast inh: -14; tim23-1 inh: 20; PfHsp90 yeast 2: 10; tim10-1 inh: 15; SKKanGAS inh: -12

Bioassay records deposited in PubChem by several laboratories.
